In experiment [1] the target is Tyrosine-protein kinase SYK (Homo sapiens) (UniProt P43405). The following applies: at 10 µM.
The target in experiment [2] is T1, Mitogen-activated protein kinase kinase kinase 7 (Homo sapiens) (UniProt O43318).
T1 sequence (whole entry): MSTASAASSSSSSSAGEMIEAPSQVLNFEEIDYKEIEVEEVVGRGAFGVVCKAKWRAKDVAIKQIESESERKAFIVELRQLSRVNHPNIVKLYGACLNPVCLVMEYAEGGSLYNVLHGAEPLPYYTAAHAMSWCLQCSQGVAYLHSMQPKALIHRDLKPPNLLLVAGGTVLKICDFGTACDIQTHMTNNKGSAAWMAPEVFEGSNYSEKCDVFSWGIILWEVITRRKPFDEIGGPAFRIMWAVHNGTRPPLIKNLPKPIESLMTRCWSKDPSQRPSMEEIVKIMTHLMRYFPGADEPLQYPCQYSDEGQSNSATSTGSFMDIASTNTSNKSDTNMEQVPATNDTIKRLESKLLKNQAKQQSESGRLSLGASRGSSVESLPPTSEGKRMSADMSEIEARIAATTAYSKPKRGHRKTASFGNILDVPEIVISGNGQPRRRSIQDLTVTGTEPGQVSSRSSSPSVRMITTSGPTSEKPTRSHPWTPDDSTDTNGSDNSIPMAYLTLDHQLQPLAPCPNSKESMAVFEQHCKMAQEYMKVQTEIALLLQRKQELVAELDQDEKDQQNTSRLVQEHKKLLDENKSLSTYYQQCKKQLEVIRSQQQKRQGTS
The following applies: at 1 µM.

The target in experiment [3] is T1, Mitogen-activated protein kinase kinase kinase 7 (Homo sapiens). Particulars: at 10 µM.
The target of experiment [4] is T2, Serine/threonine-protein kinase TAO1 (Homo sapiens) (UniProt Q7L7X3).
T2 sequence (whole entry): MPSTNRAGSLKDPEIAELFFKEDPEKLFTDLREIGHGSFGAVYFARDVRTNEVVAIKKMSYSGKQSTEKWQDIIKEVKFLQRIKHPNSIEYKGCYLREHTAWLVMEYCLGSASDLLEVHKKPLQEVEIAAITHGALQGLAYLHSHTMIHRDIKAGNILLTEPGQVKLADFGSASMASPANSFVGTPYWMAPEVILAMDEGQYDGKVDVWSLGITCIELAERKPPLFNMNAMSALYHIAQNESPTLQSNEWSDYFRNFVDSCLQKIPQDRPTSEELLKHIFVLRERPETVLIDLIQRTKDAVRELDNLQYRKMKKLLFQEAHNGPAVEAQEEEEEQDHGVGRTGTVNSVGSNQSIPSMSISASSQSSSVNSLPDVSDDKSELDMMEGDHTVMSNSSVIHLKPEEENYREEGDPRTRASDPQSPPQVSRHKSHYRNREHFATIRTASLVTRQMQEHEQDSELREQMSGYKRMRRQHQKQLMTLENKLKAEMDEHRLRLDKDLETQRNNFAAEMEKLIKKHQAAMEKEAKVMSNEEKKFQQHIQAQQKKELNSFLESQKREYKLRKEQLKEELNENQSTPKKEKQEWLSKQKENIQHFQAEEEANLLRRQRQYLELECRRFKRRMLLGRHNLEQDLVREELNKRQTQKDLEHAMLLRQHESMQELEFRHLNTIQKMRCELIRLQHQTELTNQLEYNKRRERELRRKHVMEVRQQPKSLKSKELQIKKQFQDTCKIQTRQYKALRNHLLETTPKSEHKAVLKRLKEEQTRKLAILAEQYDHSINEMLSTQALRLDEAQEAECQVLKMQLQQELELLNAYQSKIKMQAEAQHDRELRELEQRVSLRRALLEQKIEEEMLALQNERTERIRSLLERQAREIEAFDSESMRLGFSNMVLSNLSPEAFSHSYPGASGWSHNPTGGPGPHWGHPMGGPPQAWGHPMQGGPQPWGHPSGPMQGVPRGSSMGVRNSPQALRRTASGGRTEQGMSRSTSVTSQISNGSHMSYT
Particulars: at 10 µM.

Experiment [5] has as its target T3, Serine/threonine-protein kinase TAO3 (Homo sapiens) (UniProt Q9H2K8).
T3 sequence (whole entry): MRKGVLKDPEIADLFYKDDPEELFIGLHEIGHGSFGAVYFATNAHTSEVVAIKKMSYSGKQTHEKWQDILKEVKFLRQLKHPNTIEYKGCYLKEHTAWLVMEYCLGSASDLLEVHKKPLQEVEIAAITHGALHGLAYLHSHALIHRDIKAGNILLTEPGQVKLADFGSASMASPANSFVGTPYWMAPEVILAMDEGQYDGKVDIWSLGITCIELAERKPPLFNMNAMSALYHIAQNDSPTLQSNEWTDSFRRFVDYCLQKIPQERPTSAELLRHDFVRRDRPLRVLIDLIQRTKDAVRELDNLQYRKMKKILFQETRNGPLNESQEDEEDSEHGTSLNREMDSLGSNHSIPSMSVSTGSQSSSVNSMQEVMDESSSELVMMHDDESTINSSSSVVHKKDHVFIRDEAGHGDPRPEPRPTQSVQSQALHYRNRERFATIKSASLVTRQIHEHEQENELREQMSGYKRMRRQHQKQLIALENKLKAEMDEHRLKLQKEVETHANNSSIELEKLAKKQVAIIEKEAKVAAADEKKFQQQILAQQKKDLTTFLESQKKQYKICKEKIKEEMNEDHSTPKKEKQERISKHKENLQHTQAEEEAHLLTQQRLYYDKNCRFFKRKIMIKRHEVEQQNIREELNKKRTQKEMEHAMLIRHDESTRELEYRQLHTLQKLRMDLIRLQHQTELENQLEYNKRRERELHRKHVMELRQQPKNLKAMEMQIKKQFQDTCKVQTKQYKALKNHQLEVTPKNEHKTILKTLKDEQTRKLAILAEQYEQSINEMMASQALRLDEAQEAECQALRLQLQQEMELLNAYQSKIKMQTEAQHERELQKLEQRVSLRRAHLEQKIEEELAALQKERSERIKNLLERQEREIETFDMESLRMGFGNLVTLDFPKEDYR
The following applies: at 10 µM.

The target in experiment [6] is T4, Serine/threonine-protein kinase TBK1 (Homo sapiens) (UniProt Q9UHD2).
T4 sequence (whole entry): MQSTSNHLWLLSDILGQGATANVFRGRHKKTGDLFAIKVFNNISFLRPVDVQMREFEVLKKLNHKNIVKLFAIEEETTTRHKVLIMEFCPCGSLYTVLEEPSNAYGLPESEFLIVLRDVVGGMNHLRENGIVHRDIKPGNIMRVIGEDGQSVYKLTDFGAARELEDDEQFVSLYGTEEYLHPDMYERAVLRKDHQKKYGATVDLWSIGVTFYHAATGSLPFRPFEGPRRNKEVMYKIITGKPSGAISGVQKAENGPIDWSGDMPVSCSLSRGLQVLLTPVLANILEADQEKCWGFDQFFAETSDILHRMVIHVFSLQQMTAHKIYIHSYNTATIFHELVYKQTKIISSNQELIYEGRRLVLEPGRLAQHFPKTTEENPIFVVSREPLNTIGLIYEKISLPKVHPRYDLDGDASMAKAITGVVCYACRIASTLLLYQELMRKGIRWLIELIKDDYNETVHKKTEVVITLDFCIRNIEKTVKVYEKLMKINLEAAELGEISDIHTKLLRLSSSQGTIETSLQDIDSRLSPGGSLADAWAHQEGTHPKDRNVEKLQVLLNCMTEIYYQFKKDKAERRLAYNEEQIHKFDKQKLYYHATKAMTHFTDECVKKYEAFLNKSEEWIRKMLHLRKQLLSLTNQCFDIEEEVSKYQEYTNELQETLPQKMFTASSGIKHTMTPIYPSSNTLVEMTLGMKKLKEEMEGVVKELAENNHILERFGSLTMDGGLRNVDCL
The following applies: at 1 µM.

For experiment [7], the target named is T4, Serine/threonine-protein kinase TBK1 (Homo sapiens). The following applies: at 10 µM.
The target of experiment [8] is T5, TGF-beta receptor type-1 (Homo sapiens) (UniProt P36897).
T5 sequence (whole entry): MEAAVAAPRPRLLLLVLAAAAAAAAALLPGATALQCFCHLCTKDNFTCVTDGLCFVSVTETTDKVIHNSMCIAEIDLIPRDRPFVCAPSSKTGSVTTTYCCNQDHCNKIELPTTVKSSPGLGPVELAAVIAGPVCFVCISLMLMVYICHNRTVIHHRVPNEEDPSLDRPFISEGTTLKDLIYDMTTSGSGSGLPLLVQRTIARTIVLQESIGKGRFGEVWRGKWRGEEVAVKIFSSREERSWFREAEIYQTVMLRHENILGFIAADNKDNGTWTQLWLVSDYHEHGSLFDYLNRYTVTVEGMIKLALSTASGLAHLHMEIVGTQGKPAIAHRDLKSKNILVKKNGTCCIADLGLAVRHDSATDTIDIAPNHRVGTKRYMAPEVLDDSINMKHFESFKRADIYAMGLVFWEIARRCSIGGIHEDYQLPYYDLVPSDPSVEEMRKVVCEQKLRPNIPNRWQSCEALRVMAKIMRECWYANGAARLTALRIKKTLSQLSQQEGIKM
The following applies: at 1 µM.

The target of experiment [9] is T5, TGF-beta receptor type-1 (Homo sapiens). The following applies: at 10 µM.
For experiment [10], the target named is Insulin-like growth factor 1 receptor (Homo sapiens) (UniProt P08069). Particulars: at 10 µM.
Chain of Insulin-like growth factor 1 receptor (Homo sapiens) (P08069 31-736 limits assumed): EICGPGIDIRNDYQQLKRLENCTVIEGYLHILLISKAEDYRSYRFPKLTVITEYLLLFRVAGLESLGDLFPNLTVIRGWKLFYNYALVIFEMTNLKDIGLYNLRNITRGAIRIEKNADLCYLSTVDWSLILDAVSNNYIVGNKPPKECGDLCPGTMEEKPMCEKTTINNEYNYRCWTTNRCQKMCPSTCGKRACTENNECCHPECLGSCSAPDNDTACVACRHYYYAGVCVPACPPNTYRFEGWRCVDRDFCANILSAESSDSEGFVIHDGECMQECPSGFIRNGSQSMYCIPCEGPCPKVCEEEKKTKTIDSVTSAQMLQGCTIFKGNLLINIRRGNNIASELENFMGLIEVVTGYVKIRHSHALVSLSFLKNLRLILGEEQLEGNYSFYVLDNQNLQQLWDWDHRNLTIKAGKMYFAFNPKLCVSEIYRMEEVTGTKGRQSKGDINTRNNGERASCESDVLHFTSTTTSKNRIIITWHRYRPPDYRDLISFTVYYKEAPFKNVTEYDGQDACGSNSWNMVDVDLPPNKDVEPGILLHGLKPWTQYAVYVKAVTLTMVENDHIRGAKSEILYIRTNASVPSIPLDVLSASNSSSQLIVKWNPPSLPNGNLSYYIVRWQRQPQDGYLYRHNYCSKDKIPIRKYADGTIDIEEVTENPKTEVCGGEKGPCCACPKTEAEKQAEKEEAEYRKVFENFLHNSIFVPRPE
Chain of Insulin-like growth factor 1 receptor (Homo sapiens) (P08069 741-1367 limits assumed): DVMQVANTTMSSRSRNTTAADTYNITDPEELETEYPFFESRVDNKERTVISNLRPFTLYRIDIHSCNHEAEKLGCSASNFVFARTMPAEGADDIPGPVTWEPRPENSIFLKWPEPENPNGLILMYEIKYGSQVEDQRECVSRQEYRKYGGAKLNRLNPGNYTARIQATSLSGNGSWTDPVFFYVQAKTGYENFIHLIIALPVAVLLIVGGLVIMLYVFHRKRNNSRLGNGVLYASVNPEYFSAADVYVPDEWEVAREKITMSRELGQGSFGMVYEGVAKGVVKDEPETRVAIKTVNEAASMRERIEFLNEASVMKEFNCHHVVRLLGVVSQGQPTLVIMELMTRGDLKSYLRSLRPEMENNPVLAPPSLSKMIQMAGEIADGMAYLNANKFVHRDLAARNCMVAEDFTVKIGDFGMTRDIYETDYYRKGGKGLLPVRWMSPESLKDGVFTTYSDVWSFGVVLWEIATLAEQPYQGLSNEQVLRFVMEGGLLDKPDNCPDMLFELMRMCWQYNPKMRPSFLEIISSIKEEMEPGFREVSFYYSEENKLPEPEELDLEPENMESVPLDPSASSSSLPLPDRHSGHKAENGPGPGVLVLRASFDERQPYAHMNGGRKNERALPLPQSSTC

With `O=C(c1ccccc1)c1ccc(N2CCOCC2)cc1O`, the residual activity in experiment [1] was 93%; in experiment [2], 100%; in experiment [3], 95%; in experiment [4], 91%; in experiment [5], 92%; in experiment [6], 91%. Besides, the residual activity in experiment [7] came to 77%; in [8], 95%; in experiment [9], 99%; in [10] it was 93%.

The record behind these values is ChEMBL document CHEMBL2218924, “A broad activity screen in support of a chemogenomic map for kinase signalling research and drug discovery” (Biochem J, 2013).
